The supplement of paper PMC5919970
Where a name gives a salt, the structure may show the parent alone. Over roughly 2,000 compounds, “fractional viability relative to vehicle” has its median near 0.91; the lowest 2% begin near 0.045. The sample holds the lowest values, similar compounds and a random draw of the others, so the mix is not that of the screen.

System: TYKNU
Test: fractional viability relative to vehicle; TYKNU is a high-grade serous ovarian cancer line; higher = less growth inhibition
Details: 72 h
Method in brief: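 TYKNU control cells or lentiCRISPRv2 knockout derivatives were seeded at 500 cells per well into drug-stamped 384-well plates holding a ~2100-compound library at 2 or 10 μM, in duplicate. Cells were grown at 37 °C in 5% CO2 in RPMI 1640 with 10% FBS, and drug treatment lasted 72 h. Viability was read by Cell Titer Glo luminescence. Duplicate treatment wells were averaged and normalised to duplicate control wells from the same plate position.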

[1] = 2uM, genotype: DNM1L knockout (sgDNM1L #1)
[2] = 2uM, genotype: sgCTRLA1 (non-targeting control)
[3] = 10uM, genotype: DNM1L knockout (sgDNM1L #1)
[4] = 10uM, genotype: sgCTRLA1 (non-targeting control)

| SMILES | fractional viability [1] | fractional viability [2] | fractional viability [3] | fractional viability [4] |
| --- | --- | --- | --- | --- |
| COc1cc(OC)c2c(=O)[nH]c(-c3cc(C)c(OCCO)c(C)c3)nc2c1 | 1.15 | 1.12 | 0.973 | 1.03 |
| CN(C)CCNC(=O)c1cccn2c(=O)c3cc4ccccc4cc3nc12 | 0.389 | 0.417 | 0.107 | 0.0609 |
| Cc1cnc(Nc2ccc(N3CCN(C)CC3)cc2)nc1Nc1cccc(S(=O)(=O)NC(C)(C)C)c1 | 0.363 | 0.472 | 0.0682 | 0.0804 |
| Cc1cnc(Nc2ccc(OCCN3CCCC3)cc2)nc1Nc1cccc(S(=O)(=O)NC(C)(C)C)c1 | 0.352 | 0.378 | 0.0362 | 0.0573 |
| C=CC(=O)Nc1cccc(Nc2nc(Nc3ccc(OCCOC)cc3)ncc2F)c1 | 0.626 | 0.721 | 0.273 | 0.297 |
| Cc1nc(Nc2cnn(C3CCNCC3)c2)nc2c1N(C)C(=O)c1cc3ccccc3cc1N2C | 0.723 | 0.802 | 0.376 | 0.51 |
| CCN(CC)CCOc1ccc(C(=C(Cl)c2ccccc2)c2ccccc2)cc1 [Clomifene citrate] | 0.751 | 1.08 | 0.178 | 0.479 |
| O=S(=O)(NCCSSCCNS(=O)(=O)c1cc(Cl)ccc1Cl)c1cc(Cl)ccc1Cl | 0.891 | 0.899 | 0.197 | 0.43 |
| Cc1cc(Nc2ncc(Cl)c(Nc3ccccc3S(=O)(=O)C(C)C)n2)c(OC(C)C)cc1C1CCNCC1 | 0.612 | 0.403 | 0.026 | 0.0128 |
| CN1CCN(Cc2ccc(Nc3ncc(Cl)c(Nc4ccccc4S(=O)(=O)N(C)C)n3)cc2)CC1 | 0.22 | 0.229 | 0.234 | 0.18 |
| O=C(O)c1cc2cccc([N+](=O)[O-])c2[nH]1 | 0.859 | 1.09 | 0.957 | 0.802 |
| CCCCNc1ncc2c(-c3ccc(CN4CCN(C)CC4)cc3)cn([C@H]3CC[C@H](O)CC3)c2n1 | 0.322 | 0.41 | 0.0773 | 0.0599 |
| C=CCc1cccc(/C=N/NC(=O)CN2CCN(Cc3ccccc3)CC2)c1O | 0.604 | 0.671 | 0.277 | 0.27 |
| Cc1[nH]nc2ccc(-c3cncc(OC[C@@H](N)Cc4ccccc4)c3)cc12 | 0.23 | 0.212 | 0.137 | 0.0399 |
| CC[C@H]1OC(=O)C[C@@H](O)[C@H](C)[C@@H](O[C@@H]2O[C@H](C)[C@@H](O)[C@H](N(C)C)[C@H]2O)[C@@H](CCN2C[C@H](C)C[C@H](C)C2)C[C@@H](C)C(=O)/C=C/C(C)=C/[C@@H]1CO[C@@H]1O[C@H](C)[C@@H](O)[C@@H](OC)[C@H]1OC [Tilmicosin] | 2.22 | 1.13 | 1.49 | 1.11 |
| CC(/C=C1\SC(=S)N(CC(=O)O)C1=O)=C\c1ccccc1 [Epalrestat] | 0.92 | 1.11 | 0.89 | 1.03 |
| CCOC(=O)[C@H]1O[C@@H]1C(=O)N[C@@H](CC(C)C)C(=O)NCCC(C)C [Aloxistatin] | 0.853 | 0.91 | 0.817 | 0.78 |
| Cc1c[nH]c(/C=C2\C(=O)Nc3ccccc32)c1CCC(=O)O | 0.91 | 0.936 | 0.874 | 0.784 |
| CC(C)(C)NCC(O)COc1cccc2c1CCC(=O)N2 (stereo not given) [Carteolol HCl] | 0.876 | 1.16 | 0.838 | 1.14 |
| CC(C)(Cc1ccc2ccccc2c1)NC[C@@H](O)COc1cccc(Cl)c1C#N | 0.854 | 1.1 | 0.585 | 0.0354 |
| CC(C)NCC(O)COc1cccc2ccccc12 (stereo not given) [Propranolol HCl] | 0.866 | 1.12 | 0.82 | 1.1 |
| NCc1c[nH]c(=S)n1[C@H]1CCc2c(F)cc(F)cc2C1 [Nepicastat (SYN-117) HCl] | 0.973 | 1.11 | 0.953 | 0.993 |
| NC1=N[C@@](c2cccc(-c3cncnc3)c2)(c2ccnc(C(F)F)c2)c2cccc(F)c21 | 0.851 | 1.01 | 0.765 | 0.736 |
| CCCc1cc2c(N3CCN(C4=NCC(C)(C)S4)CC3)ncnc2s1 [MI-2 (Menin-MLL Inhibitor)] | 0.919 | 0.869 | 0.747 | 0.665 |
| CCOC(=O)c1cnc2ccc(-c3cncc(NS(=O)(=O)c4ccccc4)c3)cn12 | 0.176 | 0.171 | 0.183 | 0.108 |
| O=C(c1ccccc1)c1ccc2nc(NC(=O)c3csc(C4CCN(c5ncnc6ccsc56)CC4)n3)[nH]c2c1 | 0.749 | 1.15 | 0.481 | 0.328 |
| CC(C)OC(=O)C1=CN(C(=O)c2ccc(F)c(F)c2)CC(C)(C)c2c1[nH]c1ccccc21 | 0.991 | 1.05 | 0.865 | 0.965 |
| CCc1cccc(CC)c1NC(=O)N1Cc2[nH]nc(NC(=O)c3ccc(N4CCN(C)CC4)cc3)c2C1 | 0.538 | 0.711 | 0.359 | 0.462 |
| CO[C@@H](C(=O)N1Cc2[nH]nc(NC(=O)c3ccc(N4CCN(C)CC4)cc3)c2C1)c1ccccc1 | 0.503 | 0.521 | 0.486 | 0.427 |
| CN1CCN(c2ccc(C(=O)Nc3n[nH]c4ccc(Cc5cc(F)cc(F)c5)cc34)c(NC3CCOCC3)c2)CC1 [Entrectinib (RXDX-101)] | 0.597 | 0.771 | 0.0511 | 0.0303 |
